Data: PubChem BioAssay AID651599 (National Center for Advancing Translational Sciences (NCATS), 2012)
Records with an inconclusive call do not appear. Active and inactive are the calls of the source. Calls follow the shape of the dose curve; as a rule, active = well fitted inhibition curve with a large enough effect; inconclusive = small, poorly fitted or top-dose-only effect; inactive = no such curve, though single readings can be large or run the other way.

biological target: Tumor susceptibility gene 101 protein (Homo sapiens) (UniProt Q99816); experiment: qHTS Assay for Iinhibitors of HIV-1 Budding by Blocking the Interaction of PTAP/TSG101: Hit Validation in TR assay; conditions: Tsg101 binding domain + Texas Red-labeled PTAP peptide, fluorescence polarization, 20 min; series mostly up to 57.5 µM; activity change, negative = inhibition: at the top concentration
Summary of the method: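 Texas Red-PTAP peptide (50 nM) binding to Tsg101 binding domain (10 uM), both final, in pH 7.5 HEPES buffer, read as polarization after 20 min at room temperature; compounds pinned before peptide addition.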
% is scaled to controls: 0 for no effect and ±100 for the full control effect.

Chain of Tumor susceptibility gene 101 protein (Homo sapiens) (Q99816 whole entry, looked up, the tested form may be a part): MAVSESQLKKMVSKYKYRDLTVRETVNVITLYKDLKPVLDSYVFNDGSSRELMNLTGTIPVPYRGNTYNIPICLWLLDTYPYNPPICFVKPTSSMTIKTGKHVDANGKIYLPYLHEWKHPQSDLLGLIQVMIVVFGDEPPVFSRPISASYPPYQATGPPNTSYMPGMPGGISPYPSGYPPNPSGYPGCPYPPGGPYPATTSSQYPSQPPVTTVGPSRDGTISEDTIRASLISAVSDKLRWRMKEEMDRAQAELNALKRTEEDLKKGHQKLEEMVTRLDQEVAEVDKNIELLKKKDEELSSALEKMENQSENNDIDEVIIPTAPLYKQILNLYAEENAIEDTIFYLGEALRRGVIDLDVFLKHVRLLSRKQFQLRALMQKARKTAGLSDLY

Structure (SMILES) | activity change, negative = inhibition
O=c1[nH]c(S)c(/C=C2\C=Nc3ccccc32)s1 | -12% (inactive)
N=C1/C(=C/c2coc3ccccc3c2=O)C(=O)N=C2SC(c3ccco3)=NN12 | -1.87% (inactive)
CC1CCc2cccc3c2N1c1cc(C#N)c(C#N)cc1O3 (centres undefined) | 0.564% (inactive)
Cc1cc(C=C2C(=O)c3ccccc3C2=O)c(C)n1-c1ccc(Cl)cc1 | -8.23% (inactive)
Cc1cc2nc3c(=O)[nH]c(=O)[nH]c3nc2c([N+](=O)[O-])c1N | -7.93% (inactive)
COc1ccc2nc(N3CCCC3)c(C#N)cc2c1 | 8.29% (inactive)
Clc1ccc(-c2nnc3sc(-c4ccc(Br)o4)nn23)cc1 | 63.6% (inactive)
CC1=Nc2ccccc2/C1=C\c1nc(-c2ccc(F)cc2)oc1O | 4% (inactive)
Nc1cnccc1C(=O)O | 3.42% (inactive)
O=C(NC1CCCCC1)c1cccc2c1C(=O)c1ccc(N3CCC(Cc4ccccc4)CC3)cc1S2(=O)=O | -4.15% (inactive)
CC(C)(C)C(=O)c1sc2nc(-c3cccs3)cc(C(F)(F)F)c2c1N | -10.8% (inactive)
CCCCCn1nc(-c2ccccc2)c2nc3ccccc3nc21 | -25.3% (inactive)
CC1=CC(=C(C#N)c2nc3ccccc3s2)C=C(C)N1CC1CCCO1 (centres undefined) | 2.93% (inactive)
CCc1ccccc1N=Cc1c(C)c(C#N)c2[nH]c3ccccc3n2c1=O | 22.2% (inactive)
C/C(O)=c1/ccc2cccc3nc(C)nc1c23 | -24% (inactive)
O=Cc1ccc2noc(-c3ccc(F)cc3)c2c1 | -18.7% (inactive)
COc1ccc(NC(=O)c2cccc(-c3ccc(O)cc3)c2)cn1 | -20.6% (inactive)
CCN1CCc2c(sc(NC(=O)Nc3ccc(Cl)c(Cl)c3)c2C(N)=O)C1 | -11.9% (inactive)
COc1ccc(CNC(=O)C(C#N)c2nc3ccccc3nc2N2CCCC2)cc1 (centres undefined) | -4.78% (inactive)
